# From the supplement of paper PMC11417369
# Over roughly 25,000 sequences, “ln(normalized median fluorescence intensity)” has its median near 9.3; the highest 2% begin near 10. The sample holds the highest values, similar sequences and a random draw of the others, so the mix is not that of the screen.
# Tested on: PF3D7_0420300 AP2 domain 1 (GST-tagged)
# Experiment: gcPBM binding intensity (ln(normalized median fluorescence intensity)); higher = stronger DNA binding
# Outline: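 In this array assay, P. falciparum DNA-binding domains with a GST tag, expressed in E. coli, were applied for 1 h to primer-extended double-stranded 36-bp intergenic genomic probes and negative controls on an Agilent 4 × 180k array. Bound protein was visualised with Alexa488 anti-GST antibody at 488 nm. Binding intensity is the highest Masliner-normalised natural-log median intensity across replicate spots of either probe orientation.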
row,Sequence,gcPBM binding intensity (ln)
1,AAAAGAAAAAGAAAAACACACATAAATATAAATATA [CACACA_site1879],9.59
2,AAAACAAATAGACACGCACACAAAAAAAAAAAAAAA [CACACA_site801],9.33
3,CGCACTAAAAAACACACACACACACCCATATATATA [CACACA_site4152],10.3
4,AAAAGAGAAATGGGCACACACACACCGATTATATAT [CACACA_site4942],10.2
5,CACGCGCACCAACACACACACACACCCATATATATA [CACACA_site2204],10.3
6,AAAAAAAAAAGACACACACACACAAATACATACACA [CACACA_site6472],10.1
7,AATAATAAACACAATCAAATAAAATATGAAATATAA [GTGCAC_negctrl_site307],9.46
8,AAAAAAATAAATAAGACACACACAAAAAAAAAAAAA [CACACA_site8404],9.97
9,TATACATATACATATACACACACACCCATAAATAAA [CACACA_site8372],9.99
10,ATATAATATGTTGAATGTACTTAAAAAAATGTATCT [XGTACX_site5385],9.21
11,TTTACAAAAAATTATACACACACGTACAGATAAATA [CACACA_site4678],9.89
12,TCATTCATATGTTACACACACACACCCACATAAAAA [CACACA_site3245],10.1
13,ATTTTTATTTTATATACACACAATAATAATATAATA [CACACA_site4015],9.39
14,ACTTGTAAGAGACACACACACACACGGATATAAATA [CACACA_site6517],10.1
15,CACAAACAAAGACACACACACACACGCACAAAAATG [CACACA_site7193],10.1
16,AATATAAATAAAAACACACACACACCCATATATATA [CACACA_site2267],10.1
17,AAAAAAAACACGCGCACACACACACCCACAGACACA [CACACA_site5253],9.92
18,CTTCAATTAAAATTCACACATATAAATTAAAATATT [CACACA_site6129],9.06
19,AATTAACAAAAACACACACACACACCCACAAAAAAA [CACACA_site517],10.1
20,GTACCTATTTCATACACACACACACGCAAACAAACA [CACACA_site6590],10.3
21,TATATATATATATATACACACATATATACCTATATA [CACACA_site6085],9.31
22,TGTAGCCTGGAGAAGAGTACATAGTATCTGGTAGCT [XGTACX_site4943],9.12
23,ACCGTGGGAGGACACACACACACACCCACATATATA [CACACA_site4339],10.2

row,Sequence,gcPBM binding intensity (ln)
1,GTCACAAAATAAATTAAACACACAACATCATATATG [CACACA_site8182],9.65
2,CATATATACGCATACACACACACACCCACACCCACA [CACACA_site1725],10.2
3,CCTAAATAAATGGACACACACATATATATATATATA [CACACA_site1439],9.49
4,ACATCAAGCGGACACACACACACACCGACAGACACA [CACACA_site4361],10.2
5,ATAAATAAAAAACACACACACACACCCAAAAAAAAA [CACACA_site2624],10.1
6,ATCAAAAGAAAACACACACACATACATATATATATA [CACACA_site3795],10.1
7,TTTAAAAGATAAAACACACATACTAATAAAAAACAA [CACACA_site2556],9.71
8,TTTTATGAAAAGTATTGTACGTATAATTTATATGTA [XGTACX_site1639],9.04
9,TATATAAATAGACACACACACACATATAAATAAATA [CACACA_site7855],10.2
10,TGGCATATATATAAATGTACTTTCTTTCTATCTGTT [XGTACX_site8483],9.34
11,ATAAAAATAACATATAAACACACATATATATATATA [CACACA_site9267],9.35
12,TAAATACAAAAATGCACACGAAAAGTAATATATATA [CACACA_site6151],9.64
13,AAGAGAAATGGGCACACACACACATATTATAGATAT [CACACA_site6828],10.2
14,AAATATATTATAAATTGTACGTTTATATATATTATT [XGTACX_site5110],9.35
15,TATATACAAAAAATATGTACATATATATATATATAT [XGTACX_site3497],9.21
16,CAACATTTGAAACACACACACATACAAACAAACAAA [CACACA_site3306],10.2
17,AAAAAAAAAAAACACACACACACACTAGTATATAAA [CACACA_site4783],10.2
18,AAAATAATAAATAAATGTACATATATATATATATAT [XGTACX_site3078],9.1
19,AAAATACACGCATACACACACACACGCGCACATATA [CACACA_site6448],10.3
20,ATGTTATAAAATATATGTACATATTTATATAAAATA [XGTACX_site5766],9.14
21,ATGAATTTATTACATTGTACATTTTTAAAAGGTTAC [XGTACX_site124],9.11
22,AGATATAAGAAAAGCACACACACACCCAAAAAAAAA [CACACA_site2826],10.2
